# Screens from PubChem BioAssay.
# The list is not random: actives were taken first. Their share in the collection is about 1.9%.
# Yeast superoxide – reduction of superoxide in aged yeast, primary screen, HTS. S. cerevisiae aged cells, superoxide DHE fluorescence; active compounds read low. hit rate 0.18% among 330,000. superoxide response (% of plate mean), % at 10 µM;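 active = superoxide response under a set limit, about three screen SD below normal, cut at about 65% in these data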;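 also: yeast aged for seven days with compound at 30 °C before DHE staining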
# LANA-H2B inh – blockers of LANA interaction with H2A/H2B – biochemical, FP readout, HTS, primary screen; Protein LANA1 (Human herpesvirus 8 type P (isolate GK18)), Q9QR71; hit rate 0.6% among 320,000; inhibition, % (test concentration not listed); AID 2629, 2010; cell-free LANA-H2A/H2B peptide, fluorescence polarization; in the data active = inhibition mostly above about 10%, no sharp cut-off; inactive = mostly below about 6.7%
# GLD-1 RNA inh – GLD-1/TGE RNA complex disruptors, primary screen, biochemical, fluorescence polarization; Female germline-specific tumor suppressor gld-1 (Caenorhabditis elegans), Q17339; purified GLD-1 + fluorescein TGE RNA; inhibition, % at 5.96 µM; hit rate 0.44% among 320,000;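 active = percent inhibition above a per-plate cutoff, the plate mean of test compounds plus 3 SD, cut at about 30% in these data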
# Bcl-xL primary – inhibitors of human Bcl-xL, primary screen, biochemical, fluorescence polarization, HTS | Bcl-2-like protein 1 (Homo sapiens), Q07817 | GST-Bcl-xL / FITC-Bim BH3 peptide fluorescence polarization | inhibition, % at 10.9 µM | hit rate 0.7% among 320,000;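 active = inhibition above the mean of all tested compounds plus 3 SD, cutoff set per campaign, cut at about 30% in these data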;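 also: inhibitors lower millipolarization by displacing the labeled peptide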
# MCL1 BIM primary – inhibitors of MCL1 binding to BIM-BH3, primary screen, biochemical, fluorescence polarization | AID 2057, 2009 | hit rate 0.68% among 320,000 | inhibition, % at 10.9 µM | GST-MCL1 / FITC-Bim-BH3 fluorescence polarization;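 active = inhibition above the mean inhibition of all tested compounds plus 3 SD, set per campaign, cut at about 40% in these data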;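 also: higher means more loss of mP so more displacement of Bim peptide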
# MEX-5 binding – MEX-5 zinc finger RNA-binding disruptors – biochemical, C. elegans, fluorescence polarization, MLPCN library, primary screen; hit rate 0.38% among 300,000; AID 1832, 2009; activity score (negative = inhibition of binding), % at 10 µM; Zinc finger protein mex-5 (Caenorhabditis elegans), Q9XUB2; MEX-5/FITC-TCR2 RNA binding; active compounds read low;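 active = inhibition past about -25% in most replicates, and total fluorescence under double the plate's negative control median, limit read from the data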
# BCLXL inh confirm – Bcl-xL inhibitors blocking Bim BH3 binding, confirmation, counter-screen for MCL1 inhibitor project, biochemical, fluorescence polarization; GST-Bcl-xL / FITC-Bim BH3 peptide FP binding; hit rate 54% among 1,700; AID 2166, 2009; shares compounds with MCL1 BIM primary; inhibition, % at 10.9 µM;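 active = inhibition above a cutoff equal to the mean inhibition of all tested compounds plus 3 SD, cut at about 30% in these data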
# MCL1 BIM confirm – inhibitors of MCL1 binding to BIM-BH3, confirmation, biochemical, fluorescence polarization, triplicate; shares compounds with MCL1 BIM primary; GST-MCL1 / FITC-Bim-BH3 fluorescence polarization; inhibition, % at 10.9 µM; hit rate 61% among 1,700;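 active = inhibition above the average of all tested compounds plus 3 SD, cut at about 40% in these data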
# Hits are given with their value; - = inactive; ? = inconclusive; . = no result shown; + = active, no number.
SMILES,Yeast superoxide,LANA-H2B inh,GLD-1 RNA inh,Bcl-xL primary,MCL1 BIM primary,MEX-5 binding,BCLXL inh confirm,MCL1 BIM confirm
CC1CC(C)CN(C(=O)COC(=O)c2ccc3c(c2)OCO3)C1 (stereo unspecified),-,-,-,-,46.2,.,-,-
COc1ccc(-c2cc(C(F)(F)F)nc(SCc3cccc(C(=O)O)c3)n2)cc1,-,-,-,-,-,-,.,.
CCCCC1=CC2=CC(=O)C(C)(OC(=O)c3cccs3)C(=O)C2=CO1 (stereo unspecified),.,-,-,-,-,-,.,.
Cc1ccc(-c2ccc(/C=C(\C#N)C(N)=S)n2C)cc1,-,25.8,-,67.4,68.2,.,-,-
O=C1CCCC(O)=C1N=Nc1ccc(C(=O)O)cc1,-,-,-,-,41,-26,-,-
CCCCCNC(=O)C(C#N)c1nc2ccccc2nc1N1CCCC1 (stereo unspecified),-,-,-,-,-,?,.,.
Cc1ccc([N+](=O)[O-])cc1S(=O)(=O)Nc1ccc(C(=O)N(C)C)cc1,-,-,-,-,-,-,.,.
O=C(CN1C(=O)NC2(CCCCCC2)C1=O)c1ccc(Cl)s1,-,-,-,-,-,-,.,.
O=C(CN1C(=O)/C(=C\c2ccco2)SC1=S)Nc1ccc(O)cc1C(=O)O,-,-,-,46.4,75.7,-,-,-
CC(=O)c1ccc2cccc3c2c1N=CN3C,-,-,-,33.3,-,-,.,.
NS(=O)(=O)c1cccc(NC(=O)CCN2C(=O)C3CCCCC3C2=O)c1 (stereo unspecified),-,-,-,-,-,.,.,.
CCOC(=O)C1CCCN(CC(=O)N(C)c2c(N)n(Cc3ccccc3)c(=O)[nH]c2=O)C1 (stereo unspecified),-,-,-,.,.,.,.,.
C/C(Cc1nnn(-c2cc(C)on2)n1)=N\O,-,-,-,-,-,-,.,.
COc1ccccc1CCC(=O)OCC(=O)N1c2ccccc2NC(=O)C1(C)C,-,.,-,-,-,.,.,.
N#CC(C#N)=Cc1c[nH]c(=O)c(C#N)c1Nc1ccccc1,-,-,-,56,55,-,46,56
CN(CC(=O)Nc1cccc(F)c1)C(=O)c1ccccc1OCC(=O)Nc1cccc(C(F)(F)F)c1,-,-,-,-,-,-,.,.
CCOc1cc(Br)c(Br)c(C=Nc2ccc(NC(C)=O)cc2)c1O,-,-,-,31,44,-,71,116
COC(=O)C1=C(C)N(CCCC(=O)O)C(=O)NC1c1cc2c(cc1[N+](=O)[O-])OCO2 (stereo unspecified),.,-,-,54,52,-,-,-
Cc1ccc(-n2ncc(C#N)c2N)cc1,-,-,-,-,-,-,.,.
N#C/C(C(=O)Nc1ccc(Cl)cc1)=C(/S)Nc1ccccc1,-,-,-,-,-,-,.,.
Cn1cnnc1SCC(=O)Nc1sc2c(c1C(N)=O)CCC2,-,-,-,-,56.4,-,-,56.0
O=c1ccc2cc3c([nH]c4ccc(Br)cc43)oc-2c1O,-,-,-,46,85,-79,-,69
CN1CCN(C2=Nc3c(Cl)cc(Cl)c4cccc2c34)CC1,-,-,39.9,74.7,80.0,-,82.3,109.7
Cc1ccc(C2Nc3cccc4cccc(c34)N2)s1,-,-,-,50.8,61.2,-,-,-
O=C(N/N=C/C=C/c1ccccc1)c1ccccn1,-,-,-,-,-,-,.,.
SMILES,Yeast superoxide,LANA-H2B inh,GLD-1 RNA inh,Bcl-xL primary,MCL1 BIM primary,MEX-5 binding,BCLXL inh confirm,MCL1 BIM confirm
COc1cc2ccccc2nn1,-,-,-,-,-,-,.,.
COc1ccccc1N1CCN(C(=O)C2=CC=CN3CCS(=O)(=O)N=C23)CC1,-,.,-,-,-,.,.,.
O=C(NNC(=S)NC(=O)c1ccccc1[N+](=O)[O-])c1ccccc1O,-,-,-,-,-,?,.,.
Cc1oc2c(O)c(O)ccc2c(=O)c1-c1ccc(Cl)cc1,-,-,-,-,43,-,58,81
COc1ccc(NC(=O)CSc2nc3nc(C)cc(C)c3c(=O)[nH]2)cc1,-,-,-,34.9,55.3,-,-,-
O=S(=O)(Nc1nc2ccccc2nc1-[n+]1cccc(N=C([O-])c2ccccc2Cl)c1)c1ccccc1,-,-,-,71.2,84.1,-,59.6,90.2
COc1ccc(C(=O)c2ccsc2N)cc1,-,-,66,105,108,-,-,-
CC(C)(C)c1cc(C(=O)O)n[nH]1,-,-,-,-,48,-,-,-
CC(=O)c1c2c3c(c(Br)ccc3n(C)c1=O)C(=O)c1ccccc1-2,-,-,57.3,67.4,63.8,-,41.8,42.7
Cc1cc(C)cc(CN2CCC(Oc3ccc(C(=O)N4CCCC4)cc3)CC2)c1,.,.,.,.,.,-,.,.
CCc1ccc(C(=O)NNC(=O)CN2C(=O)NC3(CCCC3)C2=O)cc1,-,-,-,-,-,.,.,.
CCCNC(=O)c1ccc2c(=O)c(O)c(-c3cccc(Br)c3)[nH]c2c1,-,-,-,-,-,-83.9,.,.
CC(=O)c1ccc(S(=O)(=O)N2CCN(C(=O)c3ccc(-n4nc(C)c(Cl)c4C)cc3)CC2)cc1,-,-,-,-,-,.,.,.
CCn1c(/C=C/c2cc[n+](C)cc2)nc2ccccc21,-,-,-,74,75,-,65,65
Cc1cccc(OCc2nnc(SC(C)C(=O)Nc3ccc(N4CCOCC4)cc3)o2)c1 (stereo unspecified),-,-,-,.,.,.,.,.
CC1CC=C2C(C#N)=C(N)C(C#N)(C#N)C(c3cccs3)C2C1 (stereo unspecified),-,-,70,92,96,-31,52,68
CC(=O)N1CCN(CC(=O)Nc2cc(S(=O)(=O)N3CCCCC3)ccc2C)CC1,-,-,-,.,.,.,.,.
COC(=O)CCC(=O)OC1(C)C(=O)C=C2C=C3CCCN3C=C2C1=O (stereo unspecified),-,-,-,-,48,-,33,-
COc1ccccc1NC(=O)Cn1ncc2c1-c1ccccc1OC2,-,-,-,-,-,-,.,.
